Measurements: PubChem BioAssay
Activity calls are given as the source filed them.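 How the source made its calls, unless noted: active means inhibition at or above 50% at 10 µM; inactive means inhibition below 50%.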

Legend:
[1] = inhibitors of TNFa-induced NFkB p65 translocation, primary screen, imaging, HUVEC, MLSMR starter and 10KST1 sets (AID 438;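 active means inhibition above 20% together with a positive visual image hit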;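 further: compound added about 3h40 before a 20 min TNFalpha stimulation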;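 on inhibition: signal is the nuclear over cytoplasmic p65 intensity ratio per well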); conditions: HUVEC TNFa-induced p65 nuclear translocation; cell count: measured here: nuclei count (cytotoxicity indicator), at 2.08 µM; inhibition: at 2 µM, stronger effect = higher value, 0% TNFa-plus-vehicle, 100% no-TNFa wells
[2] = inhibitors of mutant huntingtin aggregation, primary screen, imaging, exon1htt(103Q)mCFP cells, high-content imaging (AID 483;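 active means visual image review flags a hit and inhibition of aggregation exceeds 20%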;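 further: compound exposure lasted 3 days before fixation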;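 on nuclei count: percent of the per-plate median nuclei count of sample wells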); conditions: exon1htt(103Q)mCFP cell line, aggregate imaging, at 2 µM; inhibition of aggregation: stronger effect = higher value; nuclei count: measured here: cell count, toxicity
[3] = inhibitors of E-selectin induction by TNFa, primary screen, imaging, HUVEC, immunofluorescence, MLSMR starter and 10KST1 sets (AID 487;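 active means visually confirmed hit in the image check and inhibition above 20%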;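 on inhibition: signal is fraction of cell area covered by stained E-selectin grains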;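 on nuclei count: 100% = median nuclei count of all wells on the same plate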); conditions: HUVEC TNFalpha-induced E-selectin immunofluorescence imaging, at 2 µM; inhibition: stronger effect = higher value; nuclei count: measured here: cell number, toxicity
[4] = molecular target: Voltage-gated potassium channel subunit beta-2 (Rattus norvegicus) (UniProt P62483); test: KvBeta enzyme negative modulators, primary screen, biochemical, NADPH fluorescence (AID 622;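 active means fluorescence slope higher than the sample average by over 3 SD, cut at about -0.22 in these data, passing the limit was not always enough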;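 further: slope of raw intensity against log time taken from 70 to 1610 s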); conditions: recombinant KvBeta, 4-cyanobenzaldehyde reduction, at 10 µM, stronger effect = higher value
Sequence of Voltage-gated potassium channel subunit beta-2 (Rattus norvegicus) (P62483 whole entry, looked up): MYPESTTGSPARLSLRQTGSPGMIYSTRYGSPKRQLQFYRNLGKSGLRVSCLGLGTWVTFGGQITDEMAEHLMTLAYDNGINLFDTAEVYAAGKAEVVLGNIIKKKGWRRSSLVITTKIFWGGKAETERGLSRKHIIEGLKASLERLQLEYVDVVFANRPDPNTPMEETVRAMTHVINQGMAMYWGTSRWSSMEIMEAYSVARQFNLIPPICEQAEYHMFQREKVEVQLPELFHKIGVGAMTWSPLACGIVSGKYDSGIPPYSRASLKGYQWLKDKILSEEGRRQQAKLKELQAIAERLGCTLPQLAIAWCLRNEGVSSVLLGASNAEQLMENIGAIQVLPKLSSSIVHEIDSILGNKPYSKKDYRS

[5] = molecular target: Voltage-gated potassium channel subunit beta-2 (Rattus norvegicus) (UniProt P62483); test: KvBeta positive modulators, primary screen, biochemical, NADPH fluorescence (AID 623;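 active means NADPH fluorescence slope more negative than the mean of all samples by about 3 SD, 99.7% confidence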;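 further: fluorescence intensity change per second fitted from 20 to 320 s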); conditions: Recombinant KvBeta, NADPH fluorescence decrease slope, 10 min; at 10 µM; stronger effect = lower value
[6] = molecular target: Alpha-2C adrenergic receptor (Homo sapiens) (UniProt P18825); test: modulators of alpha2C/GIRK thallium flux, primary screen, cell-based, HEK293 alpha2C/GIRK1/2 (AID 624;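 active means fluorescence slope after compound addition differing from the mean of all screened samples at 99.7% confidence, in either direction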;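 further: slope of fluorescence ratio to pre-addition baseline per second over 15 to 24 s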); conditions: thallium flux BTC fluorescence, at 10 µM, actives lie on both sides
Sequence of Alpha-2C adrenergic receptor (Homo sapiens) (P18825 whole entry, looked up): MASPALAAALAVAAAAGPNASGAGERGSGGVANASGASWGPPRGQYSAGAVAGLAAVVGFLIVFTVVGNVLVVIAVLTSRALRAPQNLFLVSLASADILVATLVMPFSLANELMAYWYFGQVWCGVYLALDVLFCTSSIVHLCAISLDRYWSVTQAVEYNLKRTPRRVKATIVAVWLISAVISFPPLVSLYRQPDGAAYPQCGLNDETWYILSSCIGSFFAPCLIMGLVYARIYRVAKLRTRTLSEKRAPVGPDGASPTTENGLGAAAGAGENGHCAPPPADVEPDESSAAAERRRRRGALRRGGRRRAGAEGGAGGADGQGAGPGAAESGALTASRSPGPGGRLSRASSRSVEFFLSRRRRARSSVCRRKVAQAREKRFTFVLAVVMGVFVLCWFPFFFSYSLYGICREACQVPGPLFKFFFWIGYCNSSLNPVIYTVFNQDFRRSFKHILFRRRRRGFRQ

[7] = inhibitors of Sendai virus-induced IRF3 signaling, primary screen, TLR/RLR signaling modifier project, cell-based, Sendai virus stimulus, luciferase, 10K MLSCN set (AID 602276); conditions: HEK293 RL24 IRF3 luciferase reporter, at 10 µM, stronger effect = higher value;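 further: firefly luciferase from ISG56 promoter only with Renilla not read in this screen; 0% = Sendai virus plus DMSO and 100% = medium plus DMSO without virus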
[8] = inhibitors of poly I:C-induced TLR3 signaling, primary screen, cell-based, poly I:C stimulus, luciferase, 10K MLSCN set (AID 602277;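 active means inhibition of the reporter signal at or above 50%; inactive means inhibition below 50%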); conditions: HEK293-TLR3 RL24 IRF3 luciferase reporter, at 10 µM, stronger effect = higher value

| Structure (SMILES) | cell count [1] | inhibition [1] | inhibition of aggregation [2] | nuclei count [2] | inhibition [3] | nuclei count [3] | fluorescence slope [4] | NADPH fluorescence slope [5] | slope [6] | inhibition [7] | inhibition [8] |
| --- | --- | --- | --- | --- | --- | --- | --- | --- | --- | --- | --- |
| Cc1cc(C)n(-c2nc3c(c(=O)[nH]c(=O)n3C)n2Cc2ccc(F)cc2)n1 | 402 | 1.3% (inactive) | -21.6% (inactive) | 94.4% | -7.5% (inactive) | 102% | -0.324 (inactive) | -3.8e-05 (inactive) | 0.00739 (inactive) | 13% (inactive) | 13.7% (inactive) |
| Cc1cc(NS(=O)(=O)c2ccc(NC(=O)COc3ccccc3C(C)C)cc2)no1 | 579 | -12.7% (inactive) | 17.6% (inactive) | 72.3% | -2.6% (inactive) | 116% | -0.555 (inactive) | -3.3e-05 (inactive) | 0.00559 (inactive) | 14.6% (inactive) | 39.1% (inactive) |
| CCCn1nc(CC(=O)O)c2ccccc2c1=O | 468 | -12.3% (inactive) | 18.8% (inactive) | 123% | -10.6% (inactive) | 119% | -0.426 (inactive) | -3.1e-05 (inactive) | 0.00533 (inactive) | 16.7% (inactive) | 16.8% (inactive) |
| CCCCNC(=O)c1nnn(-c2ccccc2)c1N | 311 | 3.9% (inactive) | 8% (inactive) | 110% | -11.4% (inactive) | 120% | -0.568 (inactive) | 2.4e-05 (inactive) | 0.00585 (inactive) | -55.7% (inactive) | -166% (inactive) |
| COC(=O)c1cc(-c2ccccc2)sc1NC(=O)c1cc(C)on1 | 365 | -2.2% (inactive) | -13.8% (inactive) | 104% | -21.2% (inactive) | 111% | -0.342 (inactive) | -1.3e-05 (inactive) | 0.00783 (inactive) | -14.9% (inactive) | -8.07% (inactive) |
| CC1CCCN(S(=O)(=O)c2coc(C(N)=O)c2)C1 (centres undefined) | 697 | -0.6% (inactive) | -15.4% (inactive) | 111% | 1.5% (inactive) | 95.6% | -0.6 (inactive) | -2.8e-05 (inactive) | 0.00651 (inactive) | 1.83% (inactive) | 25.1% (inactive) |
| Cc1ccc(C)c(C(=O)CC2(O)C(=O)Nc3ccccc32)c1 (centres undefined) | 602 | -11% (inactive) | 23.6% (inactive) | 62.9% | -108% (inactive) | 126% | -0.416 (inactive) | -3.2e-05 (inactive) | 0.00493 (inactive) | 3.23% (inactive) | -1.7% (inactive) |
| CCOC(=O)c1sc(NC(=O)c2noc3c2CCCC3)c(C(=O)OCC)c1C | 688 | -2.9% (inactive) | -14.8% (inactive) | 120% | -47.9% (inactive) | 87.6% | -0.549 (inactive) | 1e-05 (inactive) | 0.0086 (inactive) | 2.17% (inactive) | 6.46% (inactive) |
| COC(=O)c1ccccc1NC(=O)COc1ccc(S(=O)(=O)N2CCCC2)cc1C | 618 | 7% (inactive) | 10.3% (inactive) | 88.3% | 44.3% (inactive) | 98.4% | -0.405 (inactive) | 4.1e-06 (inactive) | 0.00334 (inactive) | 16.3% (inactive) | 6.91% (inactive) |
| Cc1cc(C)n2c(SCCN3C(=O)c4ccccc4C3=O)nnc2n1 | 787 | -5.1% (inactive) | 12.4% (inactive) | 126% | -8.9% (inactive) | 107% | -0.572 (inactive) | -1.7e-05 (inactive) | 0.00697 (inactive) | 10.1% (inactive) | 24.4% (inactive) |
| CCOC(=O)C(CC)n1nc(C)n2c(cc3sccc32)c1=O (centres undefined) | 526 | 7.7% (inactive) | 14.3% (inactive) | 110% | -25.8% (inactive) | 122% | -0.567 (inactive) | -3.4e-05 (inactive) | 0.0065 (inactive) | 10.8% (inactive) | 19.7% (inactive) |
| C=CCNS(=O)(=O)c1ccc2nsnc2c1 | 383 | 2.2% (inactive) | 6.3% (inactive) | 89.1% | -33.6% (inactive) | 121% | -0.508 (inactive) | -3.2e-05 (inactive) | 0.0046 (inactive) | -4.18% (inactive) | -2.28% (inactive) |
| Cc1ccc(-n2c(=O)c(C#N)cc3c(=O)n4ccccc4nc32)cc1 | 338 | 3.6% (inactive) | -21.9% (inactive) | 99.9% | -31% (inactive) | 102% | -0.232 (inactive) | 9.6e-06 (inactive) | 0.00607 (inactive) | 5.28% (inactive) | 26.9% (inactive) |
| COc1ccc(CN2C(=O)[C@@H]3C(c4ccc(F)cc4)=NO[C@@H]3C2=O)cc1 | 338 | -10.5% (inactive) | -8.2% (inactive) | 87.7% | -34.5% (inactive) | 113% | -0.302 (inactive) | -5.3e-05 (inactive) | 0.00504 (inactive) | 13.4% (inactive) | 23.3% (inactive) |
| CC(=O)C1=C(C)NC(=O)NC1c1cccc(O)c1 (centres undefined) | 454 | 7.3% (inactive) | 0% (inactive) | 111% | -36.2% (inactive) | 110% | -0.399 (inactive) | -5e-05 (inactive) | 0.00509 (inactive) | 14.2% (inactive) | 16% (inactive) |
| CCOC(=O)C1(CC)NC(c2cccc(F)c2)C2C(=O)N(CC)C(=O)C21 (centres undefined) | 567 | -7.7% (inactive) | 21.4% (inactive) | 93.8% | -6.6% (inactive) | 70.2% | -0.476 (inactive) | -0.00018 (inactive) | 0.00451 (inactive) | 12.4% (inactive) | 16.3% (inactive) |
| O=S(=O)(Nc1nc2ccccc2nc1NCc1ccco1)c1cccs1 | 448 | -6.2% (inactive) | -18.2% (inactive) | 105% | -73.9% (inactive) | 120% | -0.298 (inactive) | -6.8e-05 (inactive) | 0.00495 (inactive) | 14.7% (inactive) | 14.6% (inactive) |
| Cc1nc(NC(=O)C23CCC(C)(C(=O)O2)C3(C)C)sc1C (centres undefined) | 595 | -13.1% (inactive) | 15.4% (inactive) | 105% | -22.1% (inactive) | 106% | -0.462 (inactive) | 8.7e-06 (inactive) | 0.00641 (inactive) | 12.9% (inactive) | 29.5% (inactive) |
| Cc1cccc(-c2nc(CN3CCCC(C(=O)NC4CCCC4)C3)c(C)o2)c1 (centres undefined) | 333 | -0.4% (inactive) | -3.8% (inactive) | 111% | -15.2% (inactive) | 103% | -0.514 (inactive) | -5.9e-06 (inactive) | 0.00415 (inactive) | 20.6% (inactive) | 16.3% (inactive) |
